Only some compounds are listed: those with a hit (about 1.2% of all), similar ones and a draw of the others.
BRCA1 expr act: activators of BRCA1 expression; MCF7-BRCA1-FFLuc reporter, luminescence, 48 h; response scale: scaled: vehicle 0%, 10 µM genistein 100%; Potency, µM (doses to about 46.1 µM), most hits filed as activators; 1.1% of 380,000 active; AID 624202; further: nearly all actives have a fitted effect of over 80% in size
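First, MCF7-BRCA1-FFLuc cells (2000/well) attach for 2 h; next, compounds are pin-added and incubated 48 h at 37 °C; finally, luciferase reagent is added and luminescence read after 15 min.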
S-ASM inh: human S-ASM enzyme inhibition; P17405; placental ASM, HMU-PC fluorogenic substrate, 60 min; Potency, µM (top dose mostly 57.5 µM), usual class: inhibitors; 0.006% of 340,000 active; AID 504937
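Steps: dispense placental human ASM, pin compound, wait 10 min at room temperature, add HMU-PC0 substrate at 9 uM final, incubate 60 min at 37 °C, add stop solution raising pH to 10, read fluorescence.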
Apoferritin bind: candidate novel general anesthetic via apoferritin binding | Potency, µM (doses to about 77.5 µM), usual class: inhibitors | 0.074% of 350,000 active | apoferritin/1-aminoanthracene competitive binding, fluorescence | P02791; further: nearly all actives have a fitted effect of over 20% in size
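Horse-spleen apoferritin (10 uM) was mixed with 50% saturated 1-aminoanthracene in PBS, exposed to compounds for 10 min at room temperature, and read for fluorescence (ex 380 nm, em 535 nm). Competitive displacement was fitted with a four-parameter Hill equation.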
TSHR antagonist: human thyrotropin receptor antagonism; activity change, negative = inhibition, % at 11.5 µM; 0.2% of 330,000 active; TSHR-expressing cells, TSH-stimulated cAMP HTRF, 2 h; hits give low values; AID 504810; P16473;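 active means activity change below a set negative limit, meaning inhibition stronger than a set level, cut at about -70% in these data; inconclusive means activity change between two set negative limits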
Target sequence (P16473 whole entry, looked up): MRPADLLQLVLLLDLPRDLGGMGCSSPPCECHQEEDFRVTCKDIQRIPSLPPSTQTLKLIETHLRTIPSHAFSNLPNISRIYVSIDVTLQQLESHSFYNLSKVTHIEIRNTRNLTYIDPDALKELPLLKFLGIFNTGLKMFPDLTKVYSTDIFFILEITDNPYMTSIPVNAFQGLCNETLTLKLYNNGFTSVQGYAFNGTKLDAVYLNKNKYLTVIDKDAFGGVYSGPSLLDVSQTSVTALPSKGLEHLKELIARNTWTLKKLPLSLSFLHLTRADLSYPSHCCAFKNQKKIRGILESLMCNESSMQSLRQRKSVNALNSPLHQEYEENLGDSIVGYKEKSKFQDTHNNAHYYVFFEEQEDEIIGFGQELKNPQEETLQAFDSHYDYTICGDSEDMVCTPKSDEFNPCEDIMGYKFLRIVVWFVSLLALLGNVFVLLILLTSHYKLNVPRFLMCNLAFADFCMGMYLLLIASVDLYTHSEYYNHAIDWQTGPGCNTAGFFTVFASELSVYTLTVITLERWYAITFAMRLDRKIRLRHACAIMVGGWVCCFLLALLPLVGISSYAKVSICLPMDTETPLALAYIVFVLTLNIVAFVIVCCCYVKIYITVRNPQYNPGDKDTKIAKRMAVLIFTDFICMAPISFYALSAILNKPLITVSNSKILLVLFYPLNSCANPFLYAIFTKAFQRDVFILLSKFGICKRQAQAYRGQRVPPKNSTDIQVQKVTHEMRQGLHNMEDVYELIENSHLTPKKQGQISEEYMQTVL
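Read-out is FRET at 665 nm (cryptate excitation 337 nm) from a cryptate-tagged anti-cAMP antibody, competed by cell cAMP against cAMP-d2. Compounds are tested on freshly harvested TSHR cells challenged with 4nM TSH (EC80) for 2 hours at 37 deg C.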
PTAP TSG101 blk: blocks PTAP/TSG101 interaction to inhibit HIV-1 budding; Q99816; Fluorescence polarization, FITC-PTAP peptide / Tsg101 binding; Potency, µM (highest dose often 115 µM), hits mostly inhibitors; 340,000 tested, under 10 active; AID 493005; active means well fitted inhibition curve with a large enough effect in the main read-out, with a control signal flat, not every such curve was filed as active; inconclusive means small, poorly fitted or top-dose-only effect, or effect the other way, or a change in a side signal; inactive means no such curve, though single readings can be large or run the other way
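Steps: Tsg101 binding domain dispensed (10 uM final), compounds pinned in DMSO, FITC-labeled PTAP-motif peptide added (50 nM final); after 20 min binding at room temperature, polarization measured.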
Hits are given with their value; – = inactive; ? = inconclusive; · = no result given; [ ] = another dose, or the depositor's remark. Unless noted, the call rests on the fitted dose curve; in most records, active means well fitted curve in the direction sought with a large enough effect; inconclusive means small, poorly fitted or top-dose-only effect, or another doubt; inactive means no such curve, though single readings can be large; an effect the other way counts as inactive or inconclusive.

SMILES	BRCA1 expr act	S-ASM inh	Apoferritin bind	TSHR antagonist	PTAP TSG101 blk
O=C(NCCc1ccccc1)c1ccc(Br)o1	7.08µM	–	–	–	–
CCn1nc(C)cc1-c1nnc(Sc2ncc([N+](=O)[O-])s2)n1C	–	–	–	-92	–
Cc1csc(NC(=O)Cc2ccccc2Cl)n1	10µM	–	–	–	–
CC(=O)NC(Cc1c[nH]c2ccccc12)C(=O)OCC(=O)Nc1ccc2c(c1)OCO2 (stereo not given)	–	–	–	–	–
Fc1cccc(F)c1-c1nc(-c2ccncc2)no1	8.91µM	–	–	–	–
N#Cc1ccc(N2Cc3ccccc3C2=NC(=O)c2cccnc2Cl)cc1	13µM	–	–	–	–
O=C(Nc1nnc(C2CCCC2)s1)C1CCC1	11µM	–	–	–	–
COc1cccc2cc(-c3cn4ccc(C)cc4n3)c(=O)oc12	7.08µM	–	·	·	–
C=CCn1c(N)c(C(=O)Nc2ccc(C)cc2)sc1=S	1.3µM	–	–	–	–
C[C@@H](NC(=O)[C@@H]1Cc2ccccc2CN1)C(=O)NC1CCCCC1	–	–	–	-133.8	–
O=C(c1ccccc1)N1CCc2ccccc21	–	–	?	–	–
O=C(Nc1ccccc1Cl)c1ccc2nccnc2c1	5µM	–	–	–	–
O=C(CCN1C(=O)c2cccc3cccc(c23)C1=O)N1CCOCC1	13µM	–	–	–	–
Cc1[nH]n(-c2cccc(Cl)c2)c(=O)c1C=NC12CN3CN(CN(C3)C1)C2	–	–	–	–	–
Cc1nc([N+](=O)[O-])cn1CC(=O)c1ccc2c(c1)OCCO2	–	·	·	·	·
CC(C)n1nnnc1SCC(=O)N1N=C(c2cccs2)CC1c1cccs1 (stereo not given)	13µM	–	·	–	–
COCCn1c(C)cc(C(=O)COC(=O)c2ccc3ncsc3c2)c1C	11µM	–	–	–	–
CCCCCc1ccc(-c2ccc(C(=O)Oc3ccc(C(=O)OC)cc3)cc2)nc1	·	·	–	·	·
O=C(c1cc(-c2ccc(Br)cc2)nc2ccccc12)N1CCN(c2ccccc2O)CC1	–	–	·	–	–
O=C(/C=C/c1cccs1)NCc1ccccc1	14.1µM	–	–	–	–
Cc1cc(C(=O)COC(=O)c2ccc(O)cc2)c(C)n1CC(F)(F)F	7.9µM	–	·	–	–
COc1ccc(-c2noc(Cc3ccccc3OC)n2)cc1	–	–	–	–	–
O=C(/C=C/c1ccccc1[N+](=O)[O-])Nc1ccccc1	7.1µM	–	–	–	–
CCOC(=O)NC(=O)/C(C#N)=C\Nc1sccc1C(=O)OC	–	–	–	–	–
O=C(Nc1ccc2cn[nH]c2c1)c1c(Cl)cccc1Cl	–	–	–	–	–
SMILES	BRCA1 expr act	S-ASM inh	Apoferritin bind	TSHR antagonist	PTAP TSG101 blk
Nc1nc(-c2cccc(Br)c2)cs1	11.2µM	–	31.6µM	–	–
N/C(=N\OC(=O)c1ccco1)c1ccccc1	5.6µM	–	–	–	–
CC(=O)Nc1ccc2c(c1)nc(CCN1CCC(C)CC1)n2C	–	–	–	–	–
O=C(CSc1ccc(-c2cccs2)nn1)Nc1ccccc1	–	–	–	–	–
O=c1c2ccccc2nnn1Cc1ccccc1	–	–	?	–	–
c1ccc(CSc2ccc(-c3cccs3)nn2)cc1	?	–	–	–	–
CC1(C)C2CCC1(C)C(NC(=O)COC(=O)c1ccc(S(C)(=O)=O)c([N+](=O)[O-])c1)C2 (stereo not given)	–	·	·	·	·
CCOC(=O)c1oc2cc(C)cc(C)c2c1C	–	–	–	–	–
NCCCCCCCCCCNCCCN	·	·	–	·	·
Cc1ccc(C(=O)Nc2ccc(Cl)cc2C)c(Cl)c1	3.2µM	–	–	–	–
OCCN1CCN(CC(O)COc2ccc(C34CC5CC(CC(C5)C3)C4)cc2)CC1 (stereo not given)	–	–	?	–	–
CC1CCCC(NC(=O)c2ccc3c(c2)OCCO3)C1C (stereo not given)	7.1µM	–	·	–	–
O=c1oc(Nc2cccc(Cl)c2)nc2ccccc12	7.1µM	–	–	–	–
CCN(CC)C(=O)C1CC(c2ccc(OC)cc2)=NO1 (stereo not given)	10µM	–	–	–	–
CC(OC(=O)c1ccccc1OCCOc1ccccc1)C(=O)Nc1ccc(Br)cc1 (stereo not given)	–	·	·	·	·
CCc1ccc2oc(-c3ccc(C)c(NC(=O)COc4ccc(Cl)cc4)c3)nc2c1	–	·	·	·	·
Cn1c(SCC(=O)NCc2ccco2)nnc1-c1ccc(NC(=O)c2ccccc2)cc1	–	·	·	·	·
C[n+]1ccc(/C=C/c2cc[n+](C)c3ccccc23)c2ccccc21	–	·	·	·	·
O=C(C[n+]1ccccc1)c1ccc(O)c(O)c1	–	·	·	·	·
Cc1ccc(NC(=O)c2ccc(NCc3ccc(F)cc3)nc2)cc1	–	–	–	–	–
CN(C)c1ccc(/C=C/c2ccnc3ccc(I)cc23)cc1	–	·	·	·	·
Cc1ccc(-c2noc(-c3ccno3)n2)cc1	8.91µM	–	–	–	–
Cc1cnc(/C=C/c2ccc(N(C)C)cc2)cn1	–	·	·	·	·
c1ccc(SCc2nc(-c3ccccn3)no2)cc1	7.08µM	–	–	–	–
c1ccc(CN2CCN(c3nc4ccccc4s3)CC2)cc1	?	–	–	–	–
SMILES	BRCA1 expr act	S-ASM inh	Apoferritin bind	TSHR antagonist	PTAP TSG101 blk
COc1ccc(C)cc1NC(=O)Nc1ccc(C(=O)N2CCCC2)cc1	7.94µM	–	–	–	–
COc1cc2c(cc1NC(=O)Cc1ccc(C)cc1)oc1ccccc12	7.9µM	–	–	–	–
Cc1ccc(S(=O)(=O)N2CCN(c3nc(-c4cccs4)nc4ccccc34)CC2)c(C)c1	–	·	·	·	·
O=C(OCC(=O)N1CCCCCC1)c1ccccc1Br	?	–	·	–	–
O=C(c1cccs1)N1CCn2c1nc1ccccc12	2.8µM	–	–	–	–
C=CCSC1=NNC(c2ccc(C(C)(C)C)cc2)=NN1	7.08µM	–	–	–	–
NC(=O)COc1ccccc1C(=O)Nc1ccccc1	–	·	·	·	·
CCOc1ccc(/C=C2\CCC(C3CCCC3)C2=O)cc1 (stereo not given)	4µM	–	–	–	–

Screens as filed in PubChem.
